Reference: PubChem BioAssay (Tox21)
“And” between values parts separate entries of the source, which are not always exact repeats. Equal entries are not always repeated. Inconclusive results are not listed. Entries that show only a call come without a potency. Where a structure was tested more than once in an assay, its records may differ in their call. The source made the active and inactive calls. Unless noted, the call rests on the fitted dose curve; in most records, active means well fitted curve in the direction sought with a large enough effect in the repeat runs; inconclusive means weak or mixed curves; inactive means no such curve, though single readings can be large; an effect the other way counts as inactive or inconclusive. Starred links: 1 amine or outer side, 2 acyl side, 3 side chain; linkers in the order of their positions; H or OH if unused. Positions of bridges follow the written chain, without caps; N, C: chain ends. Non-standard residues stand in square brackets, D forms with d. Residues, ends and D or L forms follow the SMILES beside them. Chains are numbered I, II in the order given. Actinocin(9to1) = Cc1c2oc3c(C)ccc(C(=O)[*:1])c3nc-2c(C(=O)[*:2])c(N)c1=O; NMeV = CN[C@H](C(=O)O)C(C)C; Sar = CNCC(=O)O

What was measured:
[1] = qHTS assay to identify small molecule antagonists of the estrogen receptor alpha (ER-alpha) signaling pathway using the BG1 cell line in the presence of 0.1 nM 17-beta-estradiol - cell viability counter screen (AID 1259241); further: nearly all actives have a fitted effect of over 40% in size; further: potency means the concentration at half of the fitted maximal effect
Outline: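 Viability in VM7Luc4E2 cells after 22 hr compound exposure under 0.1 nM 17beta-estradiol stimulation, by CellTiter-Fluor.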

[2] = qHTS assay to identify small molecule antagonists of the androgen receptor (AR) signaling pathway using the MDA cell line in the presence of 0.5 nM R1881 - cell viability counter screen (AID 1259242); further: nearly all actives have a fitted effect of over 45% in size; further: potency means the concentration at half of the fitted maximal effect
Outline: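 Cytotoxicity toward MDA-kb2 cells is measured by CellTiter-Fluor live-cell protease fluorescence after 16 hr compound exposure at 37C in the presence of 0.5 nM R1881 stimulator.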

[3] = qHTS assay to identify small molecule agonists of the sonic hedgehog signaling (Shh) pathway - cell viability counter screen (AID 1259366); further: nearly all actives have a fitted effect of over 50% in size; further: potency means the concentration at half of the fitted maximal effect
Outline: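 Stable Gli1-Luc NIH/3T3 clone, 2,000 cells/well. Compound exposure 24hr at 37C. Read-out: CellTiter-Fluor fluorescence.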

[4] = qHTS assay to identify small molecule antagonists of the sonic hedgehog signaling (Shh) pathway - cell viability counter screen (AID 1259367); further: nearly all actives have a fitted effect of over 55% in size; further: potency means the concentration at half of the fitted maximal effect
Outline: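 NIH/3T3-derived Gli1-Luc reporter cells, 2,000/well, plated 4 hr before compound addition, then stimulated with conditioned medium for 24 hr at 37C. Viability measured in the same wells by CellTiter-Fluor fluorescence, reagent added at 23 hr for 1 hr.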

[5] = qHTS assay to identify small molecule agonists of the sonic hedgehog signaling (Shh) pathway (AID 1259368; calls by dose curve;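 further: NIH/3T3-derived 3T3Gli1-Luc cells carrying a stable Gli1-driven firefly luciferase reporter; series mostly up to about 92 µM; nearly all actives have a fitted effect of over 15% in size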)
Outline: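 Steps: seed 3T3 Gli1-Luc cells, incubate 4 hr at 37 C, pin-transfer compounds in DMSO alongside a positive control, incubate 24 hr, add luciferase detection reagent, wait 30 min at room temperature, read luminescence.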

[6] = qHTS assay to identify small molecule HDAC inhibitors (AID 1259364); further: top concentration of the series differs between compounds; nearly all actives have a fitted effect of over 45% in size
Outline: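 Homogeneous cell-based luminescent assay of endogenous class I/II HDAC activity; HCT-116 cells, 2 h compound exposure, 30 min HDAC-Glo development at RT.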

[7] = qHTS assay to identify small molecule HDAC inhibitors - cell viability counter screen (AID 1259365); further: series mostly up to about 92 µM; nearly all actives have a fitted effect of over 50% in size
Outline: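 Cytotoxicity was gauged in wild-type HCT-116 cells after a brief 2hr treatment with DMSO-dissolved compounds at 37C and 5% CO2, using CellTiter-Glo luminescence developed for 30min at room temperature.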

[8] = qHTS assay to identify small molecule phospholipidosis (PLD) inducers (AID 1259344; active means well fitted curve in the direction sought with a large enough effect; an effect the other way counts as inactive or inconclusive)
Outline: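 HepG2 cells, 900/well, treated with compound plus LipidTOX Red for 24 h at 37 C; amiodarone positive and DMSO negative controls. Fixed with paraformaldehyde/Hoechst, then high-content imaging scored LipidTOX pit count and integrated intensity per well and per cell.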

[9] = target: Estrogen receptor (Homo sapiens) (UniProt P03372); test: qHTS assay to identify small molecule antagonists of the estrogen receptor alpha (ER-alpha) signaling pathway using the BG1 cell line in the presence of 0.1 nM 17-beta-estradiol (AID 1259244); further: nearly all actives have a fitted effect of over 50% in size; further: potency means the concentration at half of the fitted maximal effect
Estrogen receptor (Homo sapiens), sequence (P03372 whole entry, looked up): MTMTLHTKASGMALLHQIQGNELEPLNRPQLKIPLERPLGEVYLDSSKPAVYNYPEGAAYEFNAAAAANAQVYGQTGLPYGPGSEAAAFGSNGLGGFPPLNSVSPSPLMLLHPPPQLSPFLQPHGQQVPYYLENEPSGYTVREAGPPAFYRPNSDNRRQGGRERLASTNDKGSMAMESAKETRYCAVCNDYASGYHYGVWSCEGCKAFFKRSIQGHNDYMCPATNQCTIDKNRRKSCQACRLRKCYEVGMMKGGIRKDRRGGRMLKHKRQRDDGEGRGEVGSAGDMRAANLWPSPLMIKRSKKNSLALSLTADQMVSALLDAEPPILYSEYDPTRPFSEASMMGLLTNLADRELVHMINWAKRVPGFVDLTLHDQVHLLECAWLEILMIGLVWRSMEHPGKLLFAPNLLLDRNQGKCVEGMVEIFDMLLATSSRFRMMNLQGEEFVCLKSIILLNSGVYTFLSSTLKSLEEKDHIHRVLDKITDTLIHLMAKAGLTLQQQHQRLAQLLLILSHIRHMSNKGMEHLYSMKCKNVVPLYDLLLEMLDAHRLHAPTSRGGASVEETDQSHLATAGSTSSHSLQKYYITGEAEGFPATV
Outline: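 After 5 days in hormone-depleted medium (charcoal-stripped serum, no phenol red), VM7Luc4E2 cells were seeded, incubated 24 h, then co-treated with compound and 0.1 nM (final) estradiol for 22 h before luminescence detection.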

[10] = target: Androgen receptor (Homo sapiens) (UniProt P10275); test: qHTS assay to identify small molecule antagonists of the androgen receptor (AR) signaling pathway using the MDA cell line in the presence of 0.5 nM R1881 (AID 1259243); further: nearly all actives have a fitted effect of over 50% in size; further: potency means the concentration at half of the fitted maximal effect
Androgen receptor (Homo sapiens), sequence (P10275 whole entry, looked up): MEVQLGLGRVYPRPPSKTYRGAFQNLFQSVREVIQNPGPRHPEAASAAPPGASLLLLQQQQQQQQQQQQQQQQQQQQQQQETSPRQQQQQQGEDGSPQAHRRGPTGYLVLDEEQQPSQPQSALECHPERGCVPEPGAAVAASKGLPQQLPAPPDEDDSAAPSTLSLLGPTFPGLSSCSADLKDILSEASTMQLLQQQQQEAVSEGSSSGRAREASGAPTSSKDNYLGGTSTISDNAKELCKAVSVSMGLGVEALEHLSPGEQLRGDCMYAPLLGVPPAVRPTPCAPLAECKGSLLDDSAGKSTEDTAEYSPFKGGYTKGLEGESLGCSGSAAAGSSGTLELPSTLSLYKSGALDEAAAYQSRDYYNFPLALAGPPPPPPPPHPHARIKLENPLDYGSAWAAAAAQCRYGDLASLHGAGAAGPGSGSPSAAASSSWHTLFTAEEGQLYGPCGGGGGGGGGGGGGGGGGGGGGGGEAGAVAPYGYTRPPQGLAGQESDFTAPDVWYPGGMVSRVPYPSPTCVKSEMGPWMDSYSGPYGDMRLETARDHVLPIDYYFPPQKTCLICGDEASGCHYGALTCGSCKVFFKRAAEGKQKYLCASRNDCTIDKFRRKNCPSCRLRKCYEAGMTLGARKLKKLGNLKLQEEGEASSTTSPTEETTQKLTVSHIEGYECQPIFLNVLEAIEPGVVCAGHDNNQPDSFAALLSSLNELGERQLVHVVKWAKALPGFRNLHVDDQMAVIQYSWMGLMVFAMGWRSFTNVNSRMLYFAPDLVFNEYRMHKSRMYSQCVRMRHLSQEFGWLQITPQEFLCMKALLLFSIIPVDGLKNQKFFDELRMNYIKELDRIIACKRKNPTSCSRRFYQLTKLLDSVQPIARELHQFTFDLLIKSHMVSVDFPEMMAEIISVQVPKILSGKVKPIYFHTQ
Outline: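 Steps: seed MDA-kb2 cells, incubate 5 hr at 37C; pin-transfer compounds in DMSO; add R1881 to 0.5 nM final; incubate 16 hr; add ONE-Glo, wait 30 min at room temperature; read luminescence.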

Row | Compound | Potency [1] | Potency [2] | Potency [3] | Potency [4] | Potency [5] | Potency [6] | Potency [7] | Potency [8] | Potency [9] | Potency [10]
1 | C/C=C/c1ccc(OCC)c(O)c1 | inactive | inactive | inactive | inactive | inactive |  |  |  |  | 
2 | O=C(O)CCc1ccccc1 | inactive | inactive | inactive | inactive | inactive | inactive | inactive |  |  | 
3 | O=C(Cl)c1cccc(C(=O)Cl)c1 | inactive | inactive | inactive | inactive | inactive | inactive | inactive |  |  | 
4 | CC[C@H]1CN2CCc3cc(OC)c(OC)cc3[C@@H]2C[C@@H]1C[C@H]1NCCc2cc(OC)c(OC)cc21 |  |  | 0.274 µM (active) | 487 nM (active) and 2.37 µM (active) | inactive | inactive |  | inactive |  | 
5 | CC(C)CCCCCCc1ccc(O)cc1 |  | 6.98 µM (active) and inactive | 62.2 µM (active) | 55.4 µM (active) and inactive | inactive | inactive |  | inactive | 5.54 µM (active) and inactive | 
6 | Oc1c(Cl)cc(Cl)cc1Sc1cc(Cl)cc(Cl)c1O | inactive |  | inactive | 27.4 µM (active) and inactive | inactive | inactive | inactive | inactive | 12.2 µM (active) and 17.5 µM (active) and 15.4 µM (active) | 
7 | O=C1CC2(CCCC2)CC(=O)N1CCCCN1CCN(c2ncccn2)CC1 | inactive | inactive | inactive | inactive | inactive | inactive | inactive |  |  | 
8 | Cc1occc(=O)c1OC(=O)C(C)C | inactive | inactive | inactive | inactive | inactive | inactive | inactive |  |  | 
9 | CCC(=O)/C=C/C1C(C)=CCCC1(C)C (stereo not drawn) | inactive | inactive | inactive | inactive | inactive | inactive | inactive |  |  | 
10 | CCCCCCCCCCCC[N+](C)(C)C | inactive | inactive and 24.3 µM (active) | 43.1 µM (active) and 61.1 µM (active) and 54.5 µM (active) | 60.9 µM (active) and 61.1 µM (active) and 30.6 µM (active) | inactive | inactive | inactive |  |  | 
11 | Nc1cc(S(=O)(=O)O)cc2cc(S(=O)(=O)O)cc(O)c12 | 27.3 µM (active) | inactive | inactive |  | inactive | inactive |  |  |  | 
12 | Oc1c(Cl)cc(Cl)c(Cl)c1Cc1c(O)c(Cl)cc(Cl)c1Cl |  | 8.41 µM (active) | 30.5 µM (active) and inactive | inactive | inactive | inactive |  | inactive |  | 3.43 µM (active) and 6.11 µM (active) and 6.68 µM (active)
13 | O=C(O[C@@H]1Cc2c(O)cc(O)cc2O[C@@H]1c1cc(O)c(O)c(O)c1)c1cc(O)c(O)c(O)c1 |  |  | 27.4 µM (active) and 26.3 µM (active) | 23.4 µM (active) | inactive | inactive |  |  | inactive | 
14 | CCCCCCC(O)CCCCCCCCCCC(=O)O (stereo not drawn) | inactive | inactive | inactive | inactive | inactive | inactive |  |  |  | 
15 | COc1ccc(CCN2CCC(Nc3nc4ccccc4n3Cc3ccc(F)cc3)CC2)cc1 | 49.6 µM (active) | 17.6 µM (active) and 21.1 µM (active) | 1.11 µM (active) and 3.76 µM (active) | 1.4 µM (active) and 11.9 µM (active) | inactive | inactive | inactive |  |  | 
16 | C[N+]1([O-])CCOCC1 | inactive | inactive | inactive | inactive | inactive | inactive | inactive |  |  | 
17 | Oc1ccc(Cl)cc1Cc1cc(Cl)ccc1O | inactive |  | 62.3 µM (active) and inactive | 55.5 µM (active) and 43.3 µM (active) and inactive | inactive | inactive | inactive | inactive | 44.1 µM (active) and 68.6 µM (active) | 13.9 µM (active) and 27.3 µM (active) and 23.7 µM (active)
18 | CC(N)=O | inactive | inactive | inactive | inactive | inactive | inactive | inactive |  |  | 
19 | Cc1cccc2n[nH]nc12 | inactive | inactive | inactive | inactive | inactive | inactive | inactive |  |  | 
20 | CCc1cc(C(C)(C)C)c(O)c(C(C)(C)C)c1 | inactive | inactive | inactive | inactive | inactive | inactive | inactive |  |  | 
21 | CCOC(=O)C(C)C(C)=O (stereo not drawn) | inactive | inactive | inactive | inactive | inactive | inactive | inactive |  |  | 
22 | CCN(CC)c1ccc2c(C)cc(=O)oc2c1 |  | inactive |  |  | inactive | inactive | inactive |  | inactive | 
23 | COc1ccc(CCN(C)CCCC(C#N)(c2ccc(OC)c(OC)c2)C(C)C)cc1OC (stereo not drawn) |  |  |  |  |  |  |  | inactive |  | 
24 | CCN(CC)CCOc1ccc(/C(=C(\Cl)c2ccccc2)c2ccccc2)cc1 | inactive |  |  | inactive | inactive | inactive | inactive |  |  | 
25 | OCCOCCN1CCN(C(c2ccccc2)c2ccc(Cl)cc2)CC1 (stereo not drawn) | inactive | inactive | 26.9 µM (active) | 19.1 µM (active) and inactive | inactive | inactive |  |  |  | 
26 | CC1=C(C=O)C(C)(C)CC=C1 | inactive | inactive | inactive | inactive | inactive | inactive | inactive |  |  | 
27 | Cc1c2oc3c(C)ccc(C(=O)N[C@@H]4C(=O)N[C@H](C(C)C)C(=O)N5CCC[C@H]5C(=O)N(C)CC(=O)N(C)[C@@H](C(C)C)C(=O)O[C@@H]4C)c3nc-2c(C(=O)N[C@@H]2C(=O)N[C@H](C(C)C)C(=O)N3CCC[C@H]3C(=O)N(C)CC(=O)N(C)[C@@H](C(C)C)C(=O)O[C@@H]2C)c(N)c1=O (I: T[dV]P[Sar][NMeV] / II: T[dV]P[Sar][NMeV]; ester I:1-I:C, II:1-II:C; linker I:N-II:N via Actinocin(9to1)) | 26.6 µM (active) |  | 42.1 nM (active) and 168 nM (active) | 42.1 nM (active) and 119 nM (active) | inactive | inactive |  | inactive | 23.7 nM (active) and 53.1 nM (active) | 26.6 nM (active) and 9.4 nM (active)
28 | Nc1ccc(O)cc1 |  | 50.4 µM (active) and inactive | 17.9 µM (active) | 31.8 µM (active) and inactive | inactive | inactive | inactive | inactive | 28.4 µM (active) and inactive | 25.3 µM (active) and inactive
29 | CCC(CO)(CO)COCC(CC)(CO)CO | inactive | inactive | inactive | inactive | inactive | inactive | inactive |  |  | 
30 | CC(C)(C)c1ccc(O)c(C(C)(C)C)c1 | inactive | inactive |  |  | inactive | inactive |  |  |  | 
